This is part of a sample that, as a whole, favours compounds with a hit. Of some 83,000 tested, about 20% had one in any assay.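 Negative percent growth values reflect cell death: -40 means 40% of the cells present at the start died, and -100 means all died.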 A number with no mark means an inactive call. The source made the active and inactive calls. The calls were made as follows: active = growth percent below 10; inactive = the rest.

The values that follow come from PubChem BioAssay (NCI).

What all share (assay): NCI-60 one-dose screen, 48 h (100 = growth as untreated, 0 = no growth, -100 = all killed)
Common to all, as to settings: 10 µM unless noted

For assay [1], the system named is SK-MEL-2 melanoma.
Assay [2] has as its system EKVX NSCLC.
Assay [3] has as its system SN12C renal.
Assay [4] relates to UO-31 renal.
In assay [5] the test system is TK-10 renal.
In assay [6] the test system is ACHN renal.
Assay [7] concerns A498 renal.
Assay [8] deals with CCRF-CEM leukemia.
The test system of assay [9] is MOLT-4 leukemia.
The test system of assay [10] is SR leukemia.
Assay [11] relates to RPMI-8226 leukemia.
The test system of assay [12] is OVCAR-8 ovarian.
For assay [13], the system named is OVCAR-5 ovarian.
Assay [14] relates to OVCAR-4 ovarian.
The test system of assay [15] is SK-OV-3 ovarian.
Assay [16] concerns IGROV1 ovarian.
Assay [17] concerns OVCAR-3 ovarian.
Assay [18] deals with HS 578T breast.
Assay [19] has as its system NCI/ADR-RES ovarian.
The test system of assay [20] is CAKI-1 renal.

With `Cc1c2ccncc2c(C)c2c1c1cc(CO)ccc1n2C`, the growth is -7.55% (active) in assay [1]; 1.54% (active) in assay [2]; 6.64% (active) in [3]; 3.77% (active) in assay [4]; -21.4% (active) in assay [5]; 0.85% (active) in assay [6]. The growth is -81.7% (active) in assay [7]; 8.76% (active) in assay [8]; 6.68% (active) in assay [9]; -4.24% (active) in assay [10]; -17.1% (active) in assay [11]; 6.79% (active) in assay [12]. The growth in assay [13] is -15.8% (active); in assay [14], -3.73% (active); in assay [15] it was -2.65% (active); in assay [16] it was -8.24% (active); in assay [17], -24.2% (active); in assay [18], 24.3%. For the same compound, in assay [19], the growth was 4.56% (active).
In the case of `Cc1nn(-c2ccccc2)c(N)c1N=C1NC(=O)/C(=C/c2ccc(Br)cc2)S1`, the growth in assay [1] was 104%; in [2], 87.7%; in assay [3], 73.8%; in assay [4], 72.1%; in assay [5], 106%; in assay [6], 88.5%. Also, the growth is 67% in assay [7]; 72.1% in [8]; 80.8% in assay [9]; 36.8% in [10]; 42.3% in assay [11]; 98.8% in [12]. In addition, the growth is 72.7% in assay [13]; 95.6% in assay [14]; 84.8% in [15]; 99.6% in assay [16]; 72% in assay [17]; 93.6% in assay [18]. The growth in assay [19] was 77.7%.
Turning to `O=C1c2ccccc2C(=O)C1c1ccc(Br)cc1`, the growth in [1] was 106%; in assay [2], 95.6%; in [3] it was 95.3%; in [4], 82.6%; in [5], 125%; in assay [6], 97.1%. Also, the growth was 85.5% in assay [7]; 75.6% in assay [8]; 97.3% in assay [10]; 82.9% in assay [11]; 102% in assay [12]; 107% in assay [13]. The growth was 98.8% in [14]; 111% in assay [15]; 104% in assay [16]; 116% in assay [17]; 99.3% in [18]; 91.9% in assay [19].
For `N#Cc1cccc(C2C3=C(COC3=O)N(CCO)c3cc4c(cc32)CCC4)c1` (stereo not drawn), the growth is 24.5% in [1]; 41.4% in assay [2]; 34.3% in assay [3]; 39% in assay [4]; 54.2% in assay [5]; 26% in assay [6]. The growth was -6.54% (active) in [7]; 7.42% (active) in assay [8]; 13.5% in assay [9]; 14.8% in assay [10]; 19.3% in assay [11]; 5.25% (active) in assay [12]. In addition, the growth was 43.5% in [13]; 56.4% in assay [14]; 32.1% in assay [15]; 22.5% in assay [16]; -10.5% (active) in assay [17]; 28.2% in assay [18]. In assay [19], the growth was 2.04% (active).
As for `CNC(=O)c1ccccc1Nc1nc(Nc2cc(OC)c(OC)c(OC)c2)ncc1Br`, the growth in assay [1] was -77.4% (active); in [2], -10.4% (active); in assay [3], -40.7% (active); in [4] it was -17.6% (active); in assay [5], -31.4% (active); in assay [6], 12.5%. Besides, the growth in assay [7] was -88.4% (active); in [8], 71.3%; in assay [9], 66.3%; in assay [10], 6.27% (active); in [11], 41.5%; in assay [12] it was -20.3% (active). In addition, the growth in assay [13] was 13.3%; in assay [14], -34.5% (active); in assay [15], -77.2% (active); in [16] it was 4.34% (active); in assay [17], -6.51% (active); in assay [18], -3.22% (active). Besides, in [19], the growth was -10.7% (active).
On to `COc1ccc(C2=CC(c3cc(OC)c(OC)c(OC)c3)n3ncnc3N2)cc1` (stereo not drawn), for which the growth is 24% in assay [1]; 66.7% in [2]; 38.4% in [3]; 41.3% in assay [4]; 62% in assay [5]; 32.4% in [6]. Further, the growth was -5.66% (active) in assay [7]; 13.8% in assay [8]; 17.3% in assay [9]; 10.3% in [10]; 24.4% in assay [11]; 5.91% (active) in [12]. Besides, the growth in [13] was 35%; in [15], -7.15% (active); in assay [16], 22.2%; in assay [17], -41.4% (active); in assay [18], 27%; in assay [19] it was 12.8%.
For the compound `CCc1ccc(CCC(=O)Nc2ncc(Cc3cc(Cl)ccc3Cl)s2)o1`, the growth in [1] is 45.5%; in assay [2], 42.9%; in assay [3], 31.9%; in assay [4], 33.4%; in [5], 51%; in assay [6], 33.9%. Besides, the growth in assay [7] is -0.625% (active); in assay [8] it was 10.4%; in assay [9], 14.7%; in assay [10], 15.3%; in assay [11], 12.3%; in [12] it was 19.2%. Moreover, the growth was 24.5% in assay [13]; 50.3% in assay [14]; 34% in [15]; 23.5% in [16]; 7.65% (active) in [18]; -3.44% (active) in [19].
Consider `Cn1cc(-c2csc(-c3c[nH]c4ccc(F)cc34)n2)c2ccnc(Cl)c21`, for which the growth was 104% in [1]; 65.6% in assay [2]; 73.6% in assay [3]; 69.8% in assay [5]; 51% in assay [6]; 69.8% in [20]. In addition, the growth is 42.5% in assay [7]; 50.5% in assay [8]; 64.9% in [9]; 52.9% in assay [11]; 80.5% in [12]; 127% in assay [13]. Moreover, the growth is 47.2% in assay [14]; 74.3% in [15]; 70.5% in assay [16]; 73.4% in assay [17]; 74.3% in [18]; 71.4% in [19].
